# In the library only some 1.5% were active in any assay of this set; here they are far more common.
# V-ATPase pHluor: alters yeast V-ATPase proton transport. S. cerevisiae, pHLuorin cytosolic pH fluorescence. response, % at 10 µM. 0.37% of 350,000 active. AID 504577; in the data active means response mostly above about 7.3%, no sharp cut-off; inactive means mostly below about 5.4%; further: actives read high
# CRFR2-BP antag: CRF-BP/CRF-R2 complex antagonism | HEK293 CRF-R2/CRF-BP, CRF-induced calcium fluorescence | inhibition, % at 11.8 µM | 0.59% of 350,000 active | AID 588475;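 active means inhibition of the ligand-induced calcium signal above about 50% at the single tested concentration, limit read from the data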
# NTR1 agonist: agonists of human neurotensin receptor NTR1; P30989; activation, % at 20 µM; 0.17% of 330,000 active; NTR1-U2OS beta-arrestin-GFP spot imaging, agonist mode;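 active means activation at or above 40% of the spot to cytoplasm intensity ratio, with at least 20 cells analyzed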;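 further: 0% = DMSO without peptide and 100% = 100 nM NTR1 peptide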
# Target sequence (P30989 whole entry, looked up): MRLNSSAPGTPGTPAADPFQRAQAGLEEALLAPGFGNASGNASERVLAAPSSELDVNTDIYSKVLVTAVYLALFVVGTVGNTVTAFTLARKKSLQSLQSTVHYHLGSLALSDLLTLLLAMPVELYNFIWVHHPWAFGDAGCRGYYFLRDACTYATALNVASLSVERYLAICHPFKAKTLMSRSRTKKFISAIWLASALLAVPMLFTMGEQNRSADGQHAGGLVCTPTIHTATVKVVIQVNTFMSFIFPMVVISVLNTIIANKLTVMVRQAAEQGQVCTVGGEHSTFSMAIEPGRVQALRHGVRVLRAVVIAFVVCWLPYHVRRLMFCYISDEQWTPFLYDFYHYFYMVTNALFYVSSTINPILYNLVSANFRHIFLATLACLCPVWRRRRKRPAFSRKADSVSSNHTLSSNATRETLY
# CRFR2-BP ag: CRF-BP/CRF-R2 complex agonism; HEK293 CRF-R2/CRF-BP, calcium dye fluorescence (FLIPR); percent of saturating CRF peptide response; activation, % at 13.2 µM; 0.46% of 350,000 active;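 active means activation of at least 50%, plus an integration ratio under a set limit after plate pattern correction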;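 further: plate controls were neutral control wells without compound for no effect and CRF at EC100 for full effect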
# Starred values were filed as active, the others as inactive; . = no result given.
SMILES,V-ATPase pHluor,CRFR2-BP antag,NTR1 agonist,CRFR2-BP ag
Cc1ccc(S(=O)(=O)CCC(=O)c2cccc([N+](=O)[O-])c2)cc1,28*,-51,0,-4
COc1ccc([N+](=O)[O-])cc1N(CC(=O)NCCC1=CCCCC1)S(C)(=O)=O,-1,1,2,1
CCOc1ccc(C(C)NC(=O)c2ccc3c(c2)NC(=O)C(C)S3)cc1OCC (stereo unspecified),5,7,2,-2
COc1ccc2nc3ccccc3nc2c1NC(=O)c1ccc(Cl)cc1Cl,1,-150,4,178*
O=C(/C=C/c1ccccc1)Nc1ccc(Cl)cn1,0,-5,.,1
O=C(COc1cccc(Cl)c1)Nc1ccc(N2CCOCC2)cc1,-2,80*,1,7
O=C(NCc1cccnc1)c1nn2cccnc2c1Cl,-4,0,0,-1
CCCCOc1ccc(C(=O)Oc2cccnc2)cc1,0,12,0,-2
Cc1nc(-c2ccc3c(c2)OCCCO3)cs1,-2,5,0,1
CCOC(=O)C1C(=O)NC(C(=O)OCC)(C(=O)OCC)C1C(C)CC (stereo unspecified),-4,20,.,-2
O=C(CC(C(=O)O)c1cccc(Cl)c1Cl)c1ccccc1 (stereo unspecified),1,16,3,0
O=C(CSc1ccc(-c2ccccc2)nn1)N1CCN(c2ccccc2)CC1,4,2,0,-1
Fc1ccc(-n2c(CN3CCCCC3)n[nH]c2=S)cc1,14*,-4,0,2
O=C(COC(=O)c1ccc(O)cc1)Nc1cc(C(F)(F)F)ccc1N1CCOCC1,-1,4,0,1
Cc1cccc(NC(=O)CSc2nc3[nH]ncc3c(=O)[nH]2)c1C,-1,51*,-1,3
CC(C)Oc1ccc(CNC(=S)Nc2ccccc2)cc1Cl,-3,14,0,0
COc1cccc(CNC(=O)CN(C)S(=O)(=O)c2ccc3c(c2)n(C)c(=O)c(=O)n3C)c1,1,-8,-1,-1
O=[N+]([O-])c1cccc(C=NNc2ccccc2)c1,-1,-17,.,-1
Cc1ccc(S(=O)(=O)N[C@H](C(=O)Oc2ccc3c(C(F)(F)F)cc(=O)oc3c2)c2ccccc2)cc1,1,-20,2,69*
O=C(NC1CCCCC1)c1cc(-c2cccc(Cl)c2)on1,-4,-2,1,1
O=C(CN(CC1CCCO1)C(=O)CNS(=O)(=O)c1ccc(F)cc1)NCCc1ccccc1 (stereo unspecified),-2,10,1,-1
O=C(COC(=O)c1cc(-c2ccccn2)nc2ccccc12)Nc1ncc(C(F)(F)F)cc1Cl,2,-4,5,1
O=C(Nc1ccccc1)Nc1cc(OCC(F)(F)F)cc(OCC(F)(F)F)c1,4,55*,.,23
COc1cc(/C=N/NC(=O)c2nc(C)cc(C)n2)ccc1O,-3,-157,-2,165*
CCOC(=O)[C@H](C)N1[C@H](C)[C@H](c2ccccc2)Oc2ccc(Cl)cc2S1(=O)=O,2,0,.,0
SMILES,V-ATPase pHluor,CRFR2-BP antag,NTR1 agonist,CRFR2-BP ag
COCCNC(=S)N1CCc2cc(OC)c(OC)cc2C1COc1ccc(C(C)C)cc1 (stereo unspecified),0,50*,-1,-2
O=C(CCC(=O)N1CCOc2ccc(Cl)cc21)N1CCN(c2ccccn2)CC1,4,6,5,-10
COc1cccc2[nH]c3c(N4CCN(Cc5ccc6c(c5)OCO6)CC4)ncnc3c12,.,.,2,.
COc1ccc2oc(C(=O)OCC(=O)Nc3ccc(C(=O)N(C)C)cc3)c(C)c2c1,-4,4,1,-1
CCOc1ccc(CSC2=NCCN2)cc1Cl,-1,-3,1,-1
Cc1c(OCC(=O)NCCN2CCOCC2)ccc2c3c(c(=O)oc12)CCC3,-4,115*,-1,-2
COc1ccc(NC(=S)NCc2ccccc2Cl)c(OC)c1,21*,50,1,-3
COc1ccc(/C=N/NC(=O)c2ccccc2NC(=O)c2ccco2)c(OC)c1,-3,111*,2,-3
CCN(CC)c1ccc(/C=C(\C#N)C(N)=S)cc1,-4,-56,-4,72*
CCc1ccc(N2C(=O)c3sc4nnc(C)c(=O)n4c3C2=O)cc1,3,-6,3,0
CN(CC(=O)Nc1ccc(F)cc1)C(=O)c1cccc(S(=O)(=O)N2CCN(c3ccccc3)CC2)c1,2,-11,2,0
Cc1ccc(-n2nnnc2SCC(=O)c2c(N)n(C3CC3)c(=O)[nH]c2=O)cc1,748*,-11,2,1
O=C(c1cc(-c2ccco2)nc2ccccc12)N1CCN(c2ccc(F)cc2)CC1,-1,-49,3,-1
COc1ccc(NC(=O)CC(=O)Nc2ccc(OC)cc2OC)c(OC)c1,-2,6,0,1
COCCNC(=O)C(c1ccncc1)N(Cc1ccccc1)C(=O)Cn1nnc2ccccc21 (stereo unspecified),-3,-2,2,-1
Cc1ccc(N2CCN(C(=O)CN3C(=O)c4ccccc4C3=O)CC2)cc1,-4,56*,0,0
O=C(NCCOC(=O)C1COc2ccccc2O1)c1cccnc1 (stereo unspecified),-4,-91,5,64*
COc1ccc(C(C)NC(=O)c2ccccc2)cc1 (stereo unspecified),0,-2,0,0
COCCN1CC(=O)N(c2cccc(C)c2C)C(c2ccc(Cl)cc2)C1=O (stereo unspecified),-3,56*,1,-3
Cc1cc(N2CCCCCC2)nc(-c2ccccc2O)n1,-3,11,5,-2
O=C(COC(=O)COc1ccc(Cl)cc1Br)NCc1cccs1,3,53*,2,-1
CCSc1nsc(NC(=O)Nc2cccc(F)c2)n1,-1,13,19,52*
CCCn1c(=O)c(C(=O)NNC(=O)c2ccccc2Cl)c(O)c2ccccc21,-3,4,11,66*
CCOC(=O)c1sc(NC(=O)c2cccc(S(=O)(=O)N3CCN(C)CC3)c2)cc1C,-10,67*,-5,-2
Nc1ccc2c3c(cccc13)-c1ccccc1-2,-8,-216,.,197*
SMILES,V-ATPase pHluor,CRFR2-BP antag,NTR1 agonist,CRFR2-BP ag
Cn1c(-c2c(N)n(C3CCCC3)c3nc4ccccc4nc23)nc2ccccc21,-82,-71,8,27
O=C1C2C3C=CC(C3)C2C(=O)N1CCCCN1C(=O)C2C3C=CC(C3)C2C1=O (stereo unspecified),1,20,1,0
CCCCCCc1cc2cc(C(=O)NCc3ccccc3)c(=N)oc2cc1O,-2,-109,1,175*
O=C(CSc1ncc(-c2ccc(F)cc2)n1Cc1ccco1)Nc1nccs1,0,-20,2,-1
COc1ccc(NC(=O)Nc2nnc(C(C)(C)C)s2)cc1,-2,58*,0,4
CCOc1ccccc1-n1c(C)nc2cc(C(=O)O)ccc21,6,70*,2,1
CCc1nnc(NC(=O)CCC(=O)N2CCN(Cc3cc(Cl)ccc3OC)CC2)s1,-4,106*,-2,1
O=C(Nc1cc(Br)ccc1O)c1cc(-c2ccc3c(c2)OCO3)on1,7,70*,0,-2
CCCOC(=O)c1ccc(NC(=O)c2ccccc2[N+](=O)[O-])cc1,1,42,2,0

# Screens from PubChem.
